Source: PubChem BioAssay AID372 (MTDP, 2006)
About 770 (0.77%) of roughly 100,000 compounds were called active. Only a selection was taken, and actives are over-represented in it overall. A number with no mark means an inactive call. Rule as the data show it: active = inhibition above about 50%; inactive = the rest.

These molecules were tested against Gag-Pol polyprotein (Human immunodeficiency virus type 1 group M subtype B (isolate HXB2)) (UniProt P04585) (assay: RNase H inhibition, HIV 1 Gag Pol polyprotein, FRET biochemical assay, screening (AID 372)). Conditions: HIV-1 RT RNase H, FRET RNA/DNA substrate fluorescence; at 10 µM; stronger effect = higher value.
In the case of `COc1cc([N+](=O)[O-])ccc1-c1ccc(/C=C2/C(=O)N(c3ccc(C)cc3)N=C2C)o1`, the inhibition was 6%. `COc1cccc(OCCOc2ccccc2/C=C2/SC(=S)NC2=O)c1` showed an inhibition of 22%. For `COc1ccc(CC(=O)Nc2ccc(Cl)cc2C)cc1OC`, the inhibition was 0%. In the case of `COc1ccc(-n2cccc2/C=C2\C(=O)NC(=S)N(c3ccc(Br)cc3)C2=O)cc1`, the inhibition was 32%. With `O=C(/C=C/c1ccccc1)Nc1ccc(-c2nnc(-c3ccco3)o2)cc1` the inhibition was 0%. In the case of `CCOc1ccc(/C=C/c2c([N+](=O)[O-])c(=O)n(C)c(=O)n2C)cc1`, the inhibition was 16%. For `O=C1NC(=S)S/C1=C\c1ccc(N2CCCC2)cc1`, the inhibition was 54% (active). `N#C/C(=C\Nc1ccc(S(=O)(=O)Nc2nccs2)cc1)c1nc(-c2ccc(-c3ccccc3)cc2)cs1` showed an inhibition of 16%. In the case of `Cc1ccc2[nH]c(=O)c(C(=O)/C=C/c3ccccc3Cl)c(-c3ccccc3)c2c1`, the inhibition was 55% (active). `O=C(CN1C(=O)/C(=C/c2ccccc2Cl)SC1=S)Nc1nccs1` was tested, and the inhibition was 14%. For `N#C/C(=C/c1ccc(Sc2ccccc2)o1)C(=O)NCc1ccccc1`, the inhibition was 25%. Molecule `O=C(Nc1ccccc1I)c1ccc(C(=O)Nc2ccccc2I)cc1` has an inhibition of 0%. With `O=C(COc1ccccc1Cl)Nc1cccc(S(=O)(=O)c2cccc(NC(=O)COc3ccccc3Cl)c2)c1` the inhibition was 54% (active). In the case of `CC(C)c1ccccc1OCCCN1CCCCC1`, the inhibition was 56% (active). With `COc1cc(-c2csc(/C(C#N)=C/Nc3cccc(F)c3)n2)ccc1O` the inhibition was 57% (active). `N#C/C(=C\c1ccccc1[N+](=O)[O-])c1nc(-c2cc3cc([N+](=O)[O-])ccc3oc2=O)cs1` was tested, and the inhibition was 52% (active). `Cc1cc2c(cc1C)CN(c1cccc(C(=O)N/N=C/c3ccc(N(C)C)cc3)c1)C2` gave an inhibition of 47%. With `Cc1sc(NC(=O)c2ccc(F)cc2)c(C(N)=O)c1C` the inhibition was 8%. Molecule `O=C(NC(=S)Nc1nc(-c2cccc([N+](=O)[O-])c2)cs1)c1ccc(Cl)cc1` has an inhibition of 35%. Work on `O=c1c(-c2ccccc2Cl)coc2cc(O)ccc12` yielded an inhibition of 19%. For `O=C1N=c2ccc(Br)cc2=C1c1sc(=O)n(-c2cccc(Cl)c2)c1S`, the inhibition was 50% (active). In the case of `COc1cccc(C(=O)NCc2ccccc2OC)c1`, the inhibition was 2%. `COc1ccc(-c2nnc(SCC(=O)c3cccc([N+](=O)[O-])c3)n2-c2ccc(C)cc2)cc1OC` showed an inhibition of 19%. Molecule `O=C(/C(=C/c1ccccc1)c1nc2ccccc2[nH]1)c1ccccc1` has an inhibition of 6%. `COc1cc(/C=C2/C(=O)NN(c3ccc(Cl)cc3)C2=O)ccc1O` gave an inhibition of 23%. Molecule `CCOc1cc(/C=C2\SC(=S)N(c3ccc(F)cc3)C2=O)ccc1O` has an inhibition of 18%. With `COC(=O)c1cccc(-c2ccc(/C=C3\C(=O)N(c4ccc(S(N)(=O)=O)cc4)N=C3C)o2)c1` the inhibition was 28%. For `O=C1C(=O)N(c2cccnc2)C(c2ccc(F)cc2)/C1=C(\O)c1ccc(Cl)cc1` (configuration not stated), the inhibition was 2%. `Cc1cc(C)c2oc(-c3ccc(C)c(NC(=O)c4cccs4)c3)nc2c1` gave an inhibition of 15%. `Cc1c(/C=C2/C(=O)NC(=O)N(Cc3ccco3)C2=O)c2ccccc2n1CC(N)=O` showed an inhibition of 27%. With `O=C(CSc1nc2ccccc2s1)Nc1ccc(Cl)cc1` the inhibition was 37%. Molecule `Cc1ccc(/C=C2\SC(=S)N(CCc3ccccc3)C2=O)cc1` has an inhibition of 3%. With `O=C(/C=C/c1cccc([N+](=O)[O-])c1)Nc1ccc(-c2nc3ccccc3o2)cc1` the inhibition was 54% (active). `Cc1ccc(N2C(=O)NC(=O)/C(=C/c3cn(CC(=O)Nc4ccccc4)c4ccccc34)C2=O)cc1` gave an inhibition of 43%. `Oc1c(Cl)cc(Cl)cc1C=Nc1ccc(-c2nc3ccccc3[nH]2)cc1` gave an inhibition of 0%. With `O=C(O)c1c(-c2ccccc2)oc2ccc(OCc3ccccc3)cc12` the inhibition was 0%. Molecule `COc1cc2ccccc2cc1C(=O)Nc1cccc2ccccc12` has an inhibition of 10%. In the case of `Nc1ccc(S(=O)(=O)O)c2cccc(S(=O)(=O)O)c12`, the inhibition was 6%. With `CC(NC(=O)CN1C(=O)c2ccccc2C1=O)c1ccccc1` (configuration not stated) the inhibition was 3%. For `Cc1ccc([N+](=O)[O-])cc1NC(=O)COc1ccc(Cl)cc1C`, the inhibition was 13%. In the case of `Cc1nnc(Nc2ccc3c(c2)ncn3C)c2ccccc12`, the inhibition was 0%. With `O=C1C(=O)N(CN2CCOCC2)c2ccc(Br)cc21` the inhibition was 18%. `O=C1/C(=C\c2ccc(O)cc2)SC(=S)N1c1ccc(F)cc1` was tested, and the inhibition was 37%. `COc1ccc(N(CC(=O)N2CCCCC2)S(=O)(=O)c2ccccc2[N+](=O)[O-])c(OC)c1` gave an inhibition of 2%. For `O=[N+]([O-])c1ccccc1S(=O)(=O)Nc1ccc(S(=O)(=O)N2CCCCC2)cc1`, the inhibition was 0%. `Cc1ccc(C(=O)NC(=S)Nc2cc(Cl)cc(Cl)c2)cc1` was tested, and the inhibition was 14%. `Cc1ccc(/C=N/NC(=O)Cc2ccc(Cl)cc2)o1` gave an inhibition of 7%. Work on `COc1cc([N+](=O)[O-])ccc1NC(=S)NC(=O)c1ccccc1` yielded an inhibition of 3%. `Cc1nnc(SCc2ccc(F)cc2)s1` showed an inhibition of 0%. For `O=C(Cc1ccc(Cl)cc1)Nc1ccc(-c2nc3cc(Cl)cc(Cl)c3o2)cc1`, the inhibition was 50% (active). In the case of `COc1ccc(S(=O)(=O)N(CC(=O)NCCSCc2ccc(Cl)cc2)c2cc(C)cc(C)c2)cc1OC`, the inhibition was 12%. In the case of `O=C1NC(=O)N(Cc2ccco2)C(=O)/C1=C\c1ccc(-c2ccc(Cl)c(Cl)c2)o1`, the inhibition was 41%. `Fc1cccc(-c2n[nH]c(=S)n2-c2ccccc2)c1` showed an inhibition of 5%. Molecule `CS(=O)(=O)N(CC(=O)Nc1cccc2ccccc12)c1cccc(Cl)c1` has an inhibition of 10%. `CCN(CC)c1ccc(/C=N/Nc2nc(-c3cc4cccc(OC)c4oc3=O)cs2)c(O)c1` was tested, and the inhibition was 53% (active). `COc1ccc(-n2c(O)c(C=Nc3ccc(Cl)cc3)c3ccccc3c2=O)cc1` showed an inhibition of 11%. Work on `Cc1cc(/C=C(\C#N)C(=O)Nc2ccc(F)cc2)c(C)n1-c1ccc2c(c1)OCO2` yielded an inhibition of 7%. `COC(=O)c1ccc(N2C(=O)C3C(C2=O)C2(c4ccccc4)C(=O)C3(c3ccccc3)C(c3ccc(OC)cc3)=C2c2ccc(OC)cc2)cc1` (configuration not stated) was tested, and the inhibition was 57% (active). For `CCOc1cc(C(=S)N2CCCCC2)cc(Br)c1O`, the inhibition was 56% (active). With `O=C(NC(=S)Nc1ccc(-c2nc3ccccc3s2)c(O)c1)c1cccs1` the inhibition was 56% (active). For `CCC(C)c1ccc(NC(=S)NC(=O)c2ccc(OC)c(Br)c2)cc1` (configuration not stated), the inhibition was 9%. In the case of `Cc1ccc(S(=O)(=O)Nc2ccccn2)cc1C`, the inhibition was 0%. For `Cc1ccc(C(=O)CSc2nc(N)c(C#N)c(-c3ccc(O)cc3)c2C#N)cc1`, the inhibition was 47%. Molecule `O=C(Nc1nc2ccc3ccccc3c2s1)c1ccc(C(=O)c2ccccc2)cc1` has an inhibition of 18%. Work on `O=C1/C(=C\c2ccc(O)c(O)c2)SC(=S)N1c1cccc(C(F)(F)F)c1` yielded an inhibition of 48%. Work on `O=C1c2cccc3ccc(Cl)c(c23)C(=O)N1Oc1ccc([N+](=O)[O-])cc1[N+](=O)[O-]` yielded an inhibition of 3%. `CN1c2ccccc2-c2ccccc2C12C=Cc1cc(Br)ccc1O2` (configuration not stated) showed an inhibition of 6%.
